Data taken from the supplement of paper PMC10849652.
About 8,800 targets were measured; listed, in parts, are those with a hit and a random draw of the rest. About 0.5% of all pairs of compound and target were hits.

How the values were obtained:
Test in all cases: log2 fold change, soluble protein after heating vs DMSO (PISA); higher = thermal stabilisation; K562 lysate, 10 uM; active = over 0.2 and 3.5 SD of the protein, either way, in both replicates (recomputed)
ibrutinib = compound: C=CC(=O)N1CCC[C@@H](n2nc(-c3ccc(Oc4ccccc4)cc3)c3c(N)ncnc32)C1 [ibrutinib]
Method in brief: (§1)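 The values are log-two fold changes in thermal stability compared with solvent controls and come from duplicates. They were obtained by TMTpro 16plex LC-MS/MS, with channel sums equalised, on the supernatant after 21,000xg for 90 min. That supernatant came from crude K562 extract at 1 mg/mL protein treated with 10 μM compound for 30 min, heated for 3 min across 48°C-58°C, pooled and brought to 0.5% NP-40 at 4°C.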

[1] = compound: CC(=O)c1cnc2ccc(-c3cc(Cl)c(O)c(Cl)c3)nc2c1N[C@H]1CC[C@H](CN(C)C)CC1
Method in brief: as §1

ralimetinib = compound: CC(C)(C)Cn1c(N)nc2ccc(-c3[nH]c(C(C)(C)C)nc3-c3ccc(F)cc3)nc21 [ralimetinib]
Method in brief: as §1

[2] = compound: CC(C)(O)CC(=O)NCCn1ccc2ncnc(Nc3ccc(Oc4cccc(C(F)(F)F)c4)c(Cl)c3)c21
Method in brief: as §1

[3] = compound: CC(C)C1=C2N=C(C=C(N2N=C1)NCC3=CC=CC=C3)NCCCCCCN
Method in brief: as §1

[4] = compound: CC1=C(C(CC(=O)N1)C2=CC=C(C=C2)C(F)(F)F)C(=O)NC3=C(C=C4C(=C3)C=NN4)F
Method in brief: as §1

[5] = compound: CC1=C(C2=C(C=C1)C(=O)C3=CC=CC=C3N2CCCN)C
Method in brief: as §1

[6] = compound: CC1=C(C=C(C=C1)NC(=O)C2=CC(=CC=C2)C(C)(C)C#N)NC3=CC4=C(C=C3)N=CN(C4=O)C
Method in brief: as §1

[7] = compound: CC1=C(C=C(C=C1)NC(=O)C2=CC(=CC=C2)N(C)C)NC(=O)C3=CC=C(C=C3)O
Method in brief: as §1

[8] = compound: CC1=CC=C(C=C1)SC2=C3C=C(SC3=CN=C2)C(=O)N
Method in brief: as §1

vemurafenib = compound: CCCS(=O)(=O)Nc1ccc(F)c(C(=O)c2c[nH]c3ncc(-c4ccc(Cl)cc4)cc23)c1F [vemurafenib]
Method in brief: as §1

[9] = compound: CCCS(=O)(=O)Nc1ccc(F)c(C(=O)c2c[nH]c3ncc(Cl)cc23)c1F
Method in brief: as §1

barasertib = compound: CCN(CCCOc1ccc2c(Nc3cc(CC(=O)Nc4cccc(F)c4)[nH]n3)ncnc2c1)CCOP(=O)(O)O [barasertib]
Method in brief: as §1

[10] = compound: CC[C@@H]1C(=O)N(C)c2cnc(Nc3ccc(C(=O)NC4CCN(C)CC4)cc3OC)nc2N1C1CCCC1
Method in brief: as §1

volasertib = compound: CC[C@@H]1C(=O)N(C)c2cnc(Nc3ccc(C(=O)N[C@H]4CC[C@H](N5CCN(CC6CC6)CC5)CC4)cc3OC)nc2N1C(C)C [volasertib]
Method in brief: as §1

[11] = compound: CCn1c(C(=O)N(C2CC2)C2CC2)cc2c3c(ncn3C)c(Nc3cc(C)n(C)n3)nc21
Method in brief: as §1

[12] = compound: CCn1cc(-c2ccnc3[nH]c(-c4cccc(CN(C)C)c4)cc23)c(-c2ccc(NC(=O)N(C)C)cc2)n1
Method in brief: as §1

[13] = compound: CN1CCC(CNc2ccc3ncc(-c4cccc(OC(F)(F)F)c4)n3n2)CC1
Method in brief: as §1

saracatinib = compound: CN1CCN(CCOc2cc(OC3CCOCC3)c3c(Nc4c(Cl)ccc5c4OCO5)ncnc3c2)CC1 [saracatinib]
Method in brief: as §1

sotrastaurin = compound: CN1CCN(c2nc(C3=C(c4c[nH]c5ccccc45)C(=O)NC3=O)c3ccccc3n2)CC1 [sotrastaurin]
Method in brief: as §1

Measured: log2 fold change

MINK1 (UniProt Q8N4C8)
Sequence of UniProt Q8N4C8 (Q8N4C8 whole entry, looked up): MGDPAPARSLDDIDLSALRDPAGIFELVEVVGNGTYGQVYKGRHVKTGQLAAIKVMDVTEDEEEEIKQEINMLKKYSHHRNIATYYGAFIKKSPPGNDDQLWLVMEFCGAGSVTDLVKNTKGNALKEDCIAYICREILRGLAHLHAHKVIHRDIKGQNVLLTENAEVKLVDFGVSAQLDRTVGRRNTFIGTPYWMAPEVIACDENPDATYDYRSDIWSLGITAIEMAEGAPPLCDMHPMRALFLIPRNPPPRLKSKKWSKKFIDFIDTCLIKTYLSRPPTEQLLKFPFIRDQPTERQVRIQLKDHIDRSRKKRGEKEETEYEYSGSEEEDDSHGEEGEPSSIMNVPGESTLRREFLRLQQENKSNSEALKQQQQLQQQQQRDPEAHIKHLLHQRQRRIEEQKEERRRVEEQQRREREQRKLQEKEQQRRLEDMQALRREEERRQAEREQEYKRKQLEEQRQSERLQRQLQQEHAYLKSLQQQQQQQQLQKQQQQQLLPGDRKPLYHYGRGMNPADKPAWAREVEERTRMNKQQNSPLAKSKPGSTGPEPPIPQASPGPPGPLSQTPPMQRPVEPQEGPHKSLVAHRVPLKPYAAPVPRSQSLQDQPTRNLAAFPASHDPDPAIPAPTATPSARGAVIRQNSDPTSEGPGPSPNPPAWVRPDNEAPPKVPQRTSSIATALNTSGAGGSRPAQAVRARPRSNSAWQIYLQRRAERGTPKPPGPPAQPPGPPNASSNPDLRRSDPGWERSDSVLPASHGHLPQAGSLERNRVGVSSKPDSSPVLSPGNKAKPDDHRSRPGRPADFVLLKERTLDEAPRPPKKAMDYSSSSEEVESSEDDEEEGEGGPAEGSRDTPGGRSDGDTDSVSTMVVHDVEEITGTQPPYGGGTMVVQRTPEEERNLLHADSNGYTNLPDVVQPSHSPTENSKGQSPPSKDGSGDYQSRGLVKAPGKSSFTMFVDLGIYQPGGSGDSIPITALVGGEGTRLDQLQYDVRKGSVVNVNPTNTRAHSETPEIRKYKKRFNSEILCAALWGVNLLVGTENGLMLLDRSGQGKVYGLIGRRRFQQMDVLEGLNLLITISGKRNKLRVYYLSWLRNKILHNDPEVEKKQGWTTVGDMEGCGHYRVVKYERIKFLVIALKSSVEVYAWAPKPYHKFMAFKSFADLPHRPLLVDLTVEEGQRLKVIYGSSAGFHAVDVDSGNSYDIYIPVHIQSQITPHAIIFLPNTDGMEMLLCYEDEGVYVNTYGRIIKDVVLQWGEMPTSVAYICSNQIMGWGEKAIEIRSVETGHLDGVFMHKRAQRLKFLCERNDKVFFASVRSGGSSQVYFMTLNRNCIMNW
inactive: ibrutinib -0.003 | [1] 0.013 | ralimetinib 0.042 | [2] -0.051 | [3] 0.119 | [4] -0.144 | [5] -0.03 | [6] -0.008 | [7] 0.013 | [8] 0.021 | vemurafenib -0.096 | [9] -0.107 | barasertib -0.017 | [10] -0.012 | volasertib 0.022 | [11] 0.076 | [12] -0.033 | [13] -0.09 | saracatinib 0.007 | sotrastaurin 0.079

KMT2A isoform 3 (UniProt Q03164)
inactive: ibrutinib -0.054 | [1] 0.005 | ralimetinib -0.008 | [2] -0.117 | [3] 0.019 | [4] -0.114 | [5] -0.047 | [6] -0.046 | [7] 0.025 | [8] 0 | vemurafenib 0.044 | [9] -0.033 | barasertib 0.042 | [10] -0.035 | volasertib -0.054 | [11] -0.058 | [12] -0.093 | [13] -0.01 | saracatinib -0.069 | sotrastaurin 0.034

MIF4GD isoform 3 (UniProt A9UHW6)
Sequence of UniProt A9UHW6 (A9UHW6 whole entry, looked up): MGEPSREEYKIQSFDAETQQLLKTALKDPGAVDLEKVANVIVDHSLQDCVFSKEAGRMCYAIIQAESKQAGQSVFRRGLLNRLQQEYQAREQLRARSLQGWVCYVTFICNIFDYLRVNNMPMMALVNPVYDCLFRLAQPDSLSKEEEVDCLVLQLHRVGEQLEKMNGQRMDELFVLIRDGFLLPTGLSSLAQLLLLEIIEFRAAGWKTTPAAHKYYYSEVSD
inactive: ibrutinib 0.108 | [1] -0.032 | ralimetinib -0.04 | [2] -0.014 | [3] 0.016 | [4] -0.002 | [5] -0.049 | [6] 0 | [7] -0.04 | [8] -0.004 | vemurafenib 0.016 | [9] 0.009 | barasertib 0.051 | [10] -0.019 | volasertib -0.012 | [11] 0.037 | [12] 0.028 | [13] 0.015 | saracatinib 0.02 | sotrastaurin 0.017

MBOAT2 (UniProt Q6ZWT7)
Sequence of UniProt Q6ZWT7 (Q6ZWT7 whole entry, looked up): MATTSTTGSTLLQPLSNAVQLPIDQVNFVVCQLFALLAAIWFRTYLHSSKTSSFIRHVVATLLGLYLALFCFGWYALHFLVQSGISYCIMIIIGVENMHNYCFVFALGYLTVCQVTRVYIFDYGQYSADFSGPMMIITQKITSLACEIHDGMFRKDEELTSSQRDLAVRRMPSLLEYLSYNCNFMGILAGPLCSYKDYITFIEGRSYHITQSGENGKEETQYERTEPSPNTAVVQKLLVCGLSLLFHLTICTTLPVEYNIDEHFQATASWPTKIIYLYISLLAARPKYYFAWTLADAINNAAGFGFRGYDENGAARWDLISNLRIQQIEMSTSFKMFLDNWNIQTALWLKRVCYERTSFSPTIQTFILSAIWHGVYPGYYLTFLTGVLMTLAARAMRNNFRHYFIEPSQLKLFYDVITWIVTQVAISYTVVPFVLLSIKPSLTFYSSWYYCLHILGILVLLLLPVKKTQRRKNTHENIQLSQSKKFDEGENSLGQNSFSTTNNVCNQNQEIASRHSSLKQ
inactive: ibrutinib -0.092 | [1] -0.039 | ralimetinib 0.137 | [2] 0.047 | [3] -0.047 | [4] 0.034 | [5] 0.031 | [6] 0.008 | [7] -0.117 | [8] 0.096 | vemurafenib 0.02 | [9] -0.01 | barasertib 0.121 | [10] 0.159 | volasertib -0.103 | [11] -0.015 | [12] -0.251 | [13] 0.026 | saracatinib 0.045 | sotrastaurin 0.284

MAPKAPK2 (UniProt P49137)
Sequence of UniProt P49137 (P49137 whole entry, looked up): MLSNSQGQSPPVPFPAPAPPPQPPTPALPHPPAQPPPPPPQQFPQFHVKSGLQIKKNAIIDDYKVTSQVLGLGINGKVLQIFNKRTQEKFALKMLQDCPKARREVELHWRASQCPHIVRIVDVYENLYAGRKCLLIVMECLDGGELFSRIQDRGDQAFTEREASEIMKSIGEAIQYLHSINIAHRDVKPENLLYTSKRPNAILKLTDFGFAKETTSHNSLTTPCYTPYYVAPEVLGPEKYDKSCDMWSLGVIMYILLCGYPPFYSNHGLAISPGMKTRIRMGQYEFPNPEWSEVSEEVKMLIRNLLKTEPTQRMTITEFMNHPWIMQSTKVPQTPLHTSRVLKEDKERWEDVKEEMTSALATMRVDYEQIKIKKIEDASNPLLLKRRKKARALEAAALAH
inactive: ibrutinib 0.05 | ralimetinib -0.011 | [2] 0.016 | [3] -0.046 | [4] 0.003 | [5] 0.002 | [6] -0.056 | [7] 0.026 | [8] 0 | vemurafenib 0.011 | [9] -0.043 | barasertib 0 | [10] -0.015 | volasertib -0.032 | [11] 0.009 | [12] -0.032 | [13] 0.002 | saracatinib -0.037 | sotrastaurin -0.015
active: [1] 0.385

KIF2A isoform 4 (UniProt O00139)
Sequence of UniProt O00139 (O00139 whole entry, looked up): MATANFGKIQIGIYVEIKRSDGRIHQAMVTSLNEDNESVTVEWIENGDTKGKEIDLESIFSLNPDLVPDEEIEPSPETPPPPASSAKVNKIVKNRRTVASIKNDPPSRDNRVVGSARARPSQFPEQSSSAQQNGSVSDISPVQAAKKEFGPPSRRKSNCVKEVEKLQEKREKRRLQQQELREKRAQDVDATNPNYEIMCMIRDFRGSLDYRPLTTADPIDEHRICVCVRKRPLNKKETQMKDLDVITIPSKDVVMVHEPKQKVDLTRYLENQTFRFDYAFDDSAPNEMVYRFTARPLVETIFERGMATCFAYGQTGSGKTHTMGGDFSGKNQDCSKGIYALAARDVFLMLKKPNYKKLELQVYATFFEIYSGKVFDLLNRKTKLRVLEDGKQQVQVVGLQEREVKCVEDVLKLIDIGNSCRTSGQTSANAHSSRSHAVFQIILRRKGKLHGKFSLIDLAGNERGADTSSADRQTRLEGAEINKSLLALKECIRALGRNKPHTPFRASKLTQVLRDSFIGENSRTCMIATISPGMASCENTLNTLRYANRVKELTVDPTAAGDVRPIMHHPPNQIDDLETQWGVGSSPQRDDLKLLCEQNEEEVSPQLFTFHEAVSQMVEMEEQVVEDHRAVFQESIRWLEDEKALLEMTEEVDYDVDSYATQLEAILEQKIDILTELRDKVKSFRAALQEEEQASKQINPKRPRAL
inactive: ibrutinib 0.031 | [1] 0 | ralimetinib 0.017 | [2] 0.009 | [3] 0.002 | [4] -0.01 | [5] -0.002 | [6] -0.02 | [7] 0.032 | [8] 0.018 | vemurafenib -0.006 | [9] 0 | barasertib -0.014 | [10] -0.117 | volasertib -0.032 | [11] 0.042 | [12] -0.013 | [13] 0.009 | saracatinib 0.021 | sotrastaurin 0.023

MICU2 (UniProt Q8IYU8)
Sequence of UniProt Q8IYU8 (Q8IYU8 whole entry, looked up): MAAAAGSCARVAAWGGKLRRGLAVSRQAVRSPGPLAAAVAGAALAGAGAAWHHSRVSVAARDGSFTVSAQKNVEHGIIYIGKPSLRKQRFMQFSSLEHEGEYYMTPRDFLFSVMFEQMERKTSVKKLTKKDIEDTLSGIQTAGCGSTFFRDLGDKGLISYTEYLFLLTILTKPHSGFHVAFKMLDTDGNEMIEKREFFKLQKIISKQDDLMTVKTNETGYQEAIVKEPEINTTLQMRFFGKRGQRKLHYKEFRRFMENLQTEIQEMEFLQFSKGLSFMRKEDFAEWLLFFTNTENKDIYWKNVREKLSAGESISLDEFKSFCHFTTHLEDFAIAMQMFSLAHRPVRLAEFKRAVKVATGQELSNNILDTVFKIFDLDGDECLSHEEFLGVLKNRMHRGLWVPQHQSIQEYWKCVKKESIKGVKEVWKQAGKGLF
inactive: ibrutinib 0.036 | [1] -0.095 | ralimetinib -0.019 | [2] -0.026 | [3] -0.016 | [4] -0.019 | [5] -0.004 | [6] 0.012 | [7] -0.018 | [8] 0.013 | vemurafenib -0.061 | [9] 0.043 | barasertib 0.109 | [10] -0.023 | volasertib 0 | [11] -0.036 | [12] 0.013 | [13] -0.101 | saracatinib 0.021 | sotrastaurin 0.126

L3HYPDH (UniProt Q96EM0)
Sequence of UniProt Q96EM0 (Q96EM0 whole entry, looked up): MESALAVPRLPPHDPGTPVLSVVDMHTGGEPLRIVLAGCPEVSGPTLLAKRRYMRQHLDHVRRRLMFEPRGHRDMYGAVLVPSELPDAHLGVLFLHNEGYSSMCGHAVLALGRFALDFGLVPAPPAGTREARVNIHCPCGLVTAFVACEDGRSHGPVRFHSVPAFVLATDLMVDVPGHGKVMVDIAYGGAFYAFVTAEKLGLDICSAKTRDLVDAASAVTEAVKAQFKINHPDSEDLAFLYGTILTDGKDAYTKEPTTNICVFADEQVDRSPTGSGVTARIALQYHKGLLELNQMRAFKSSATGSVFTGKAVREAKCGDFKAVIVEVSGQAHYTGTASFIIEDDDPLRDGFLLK
inactive: ibrutinib -0.004 | [1] 0.039 | ralimetinib -0.021 | [2] -0.004 | [3] 0.004 | [4] -0.044 | [5] -0.001 | [6] 0.032 | [7] 0.018 | [8] -0.024 | vemurafenib 0.04 | [9] 0.033 | barasertib 0.015 | [10] 0.002 | volasertib -0.017 | [11] 0.011 | [12] 0.01 | [13] 0.012 | saracatinib -0.027 | sotrastaurin -0.008
